An excerpt weighted towards active compounds, which were near 7.4% of everything screened.
ELG1 genotox: inducers of genotoxicity in HEK293T ELG1-luciferase cells | AID 504466 | Potency, µM (series often up to 46 µM), for inactives: at the highest dose activity change, positive = activation, actives largely listed as activators | HEK293T ELG1-luciferase reporter, luminescence, 16 h | actives 1.3% (n = 330,000); further: % of control where 0% means no effect; nearly all actives have a fitted effect of over 60% in size
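HEK293T cells expressing luciferase-tagged ELG1 were exposed to compound or DMSO vehicle for 16 hr at 37 °C and 5% CO2. Luciferase activity was then measured with ONE-Glo after 30 min at room temperature.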
SMN2 splice enh: SMN2 splice variant enhancement; HEK293 SMN2-luciferase splicing reporter, luminescence, 30-36 h; Potency, µM (doses to about 46.1 µM), for the others: at the top dose activity change, positive = activation, hits mostly activators; actives 2.8% (n = 210,000); AID 1458; further: % of control where 0% means no effect; nearly all actives have a fitted effect of over 55% in size
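HEK293 cells carry an SMN2 minigene-luciferase reporter in which exon 7 inclusion puts luciferase in frame. Cells were seeded at 2000 cells/well, attached for 10-12 hours, then exposed to compounds for 30-36 hours at 37C before ONE-Glo luminescence.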
p53 reactivator: re-activators of mutant p53. H1299 p53-A138V BP100-luciferase reporter, luminescence, 24 h. Potency, µM (top dose mostly 92.2 µM), for the others: top-dose activity change, positive = activation, most hits filed as activators. actives 0.063% (n = 320,000). AID 504706; further: % of control where 0% means no effect; nearly all actives have a fitted effect of over 45% in size
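H1299 (p53-null), stable ts p53-A138V + BP100-Luc; 1000 cells/well, Opti-MEM/10% FBS; cpd 4 pt, 1:5; 24 h, 37 deg C, 5% CO2; detection reagent 10 min RT; luminescence.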
Rab9 prom act: activators of Rab9 promoter | Huh7 Rab9 promoter-luciferase reporter, luminescence, 24 h | Potency, µM (doses to about 9.22 µM), without a hit: at the highest dose activation, negative = inhibition, actives largely listed as activators | actives 2.8% (n = 320,000) | AID 485297; further: % of control where 0% means no effect; nearly all actives have a fitted effect of over 60% in size
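Promoter activation is measured as luciferase luminescence in Huh7 cells stably transfected with a Rab9 promoter–luciferase construct, following 24 h compound exposure at 37 °C and 10 min reagent incubation at ambient temperature.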
FLuc modulator: inhibits or activates purified firefly luciferase, miR-21 counter-screen; P08659; actives 6.9% (n = 360,000); purified FLuc, Km substrates, luminescence inhibition; AID 588342; Potency, µM (titrated, usually from 57.5 µM), for inactives: at the highest dose activity change, negative = inhibition, hits mostly inhibitors;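 further: plate controls were vehicle for no effect and reference inhibitor for full effect; nearly all actives have a fitted effect of over 55% in size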
Target sequence (P08659 whole entry, looked up): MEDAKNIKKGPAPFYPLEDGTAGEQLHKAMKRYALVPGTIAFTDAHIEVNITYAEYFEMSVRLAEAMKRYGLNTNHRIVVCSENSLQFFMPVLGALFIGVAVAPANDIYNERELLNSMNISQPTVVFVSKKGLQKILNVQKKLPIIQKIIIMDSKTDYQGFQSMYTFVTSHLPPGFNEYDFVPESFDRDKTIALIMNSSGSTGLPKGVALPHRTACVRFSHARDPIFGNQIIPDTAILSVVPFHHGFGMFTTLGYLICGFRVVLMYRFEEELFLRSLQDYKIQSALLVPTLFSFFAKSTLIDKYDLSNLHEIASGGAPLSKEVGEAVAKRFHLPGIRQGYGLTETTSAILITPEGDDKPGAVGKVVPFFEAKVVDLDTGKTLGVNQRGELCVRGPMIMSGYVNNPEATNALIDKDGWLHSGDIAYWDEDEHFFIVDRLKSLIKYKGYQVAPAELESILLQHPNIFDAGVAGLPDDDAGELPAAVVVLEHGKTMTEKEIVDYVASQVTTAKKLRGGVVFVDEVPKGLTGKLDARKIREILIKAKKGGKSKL
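Purified P. pyralis luciferase (10nM final) with 10uM D-luciferin and 10uM ATP (Km levels) in 50mM Tris acetate pH 7.5, 10mM Mg acetate, 0.01% Tween-20, 0.05% BSA; qHTS 6-point titration, ~60 µM downward; luminescence read.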
NPC1 promoter act: activates the NPC1 promoter; Huh7 NPC1 promoter luciferase reporter, 24 h; Potency, µM (highest dose often 9.22 µM), for inactives: top-dose activation, hits mostly activators; actives 2.4% (n = 320,000); AID 485313; further: % of control where 0% means no effect; nearly all actives have a fitted effect of over 60% in size
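Luminescence from an NPC1 promoter-driven luciferase reporter in stably transfected Huh7 cells was measured after 24 h compound treatment at 37 °C, followed by 10 min ambient incubation with luciferase detection reagent.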
* marks the source's active call; other numbers are inactive results; ? = inconclusive; . = no result given; [ ] = another dose, or the depositor's remark. The call rests on the fitted dose curve; in most records, active means well fitted curve in the direction sought with a large enough effect; inconclusive means small, poorly fitted or top-dose-only effect, or another doubt; inactive means no such curve, though single readings can be large; an effect the other way counts as inactive or inconclusive. Potency means the concentration at half of the fitted maximal effect.

SMILES | ELG1 genotox | SMN2 splice enh | p53 reactivator | Rab9 prom act | FLuc modulator | NPC1 promoter act
CC(=O)Nc1ccc(-c2csc(NC(=O)Cc3cccc(F)c3)n2)cc1 | -15% | . | 11% | -2% | -2% | -4%
Cc1ccc(Nc2nc3ccccc3c3nnc(C)n23)cc1Cl | . | . | . | . | -11% | .
CCCCCCCCCCCCCCCCCCOC[C@H](COP(=O)([O-])OCC[N+](C)(C)C)OC | . | -8% | . | -2%[46.1 µM] | . | -4%[46.1 µM]
Cc1ccccc1Nc1nc(N)c2ccccc2n1 | ? | 3.5µM* | -2% | 0.5µM* | 1.7µM* | 0.71µM*
N#C/C(=C\c1cc(Br)c(O)c(Br)c1)c1nc2ccccc2c(=O)[nH]1 | . | -7% | . | . | 15µM* | .
O=C(c1ccc(F)cc1)N1c2nc(-c3ccco3)nn2C2(CCCCC2)[C@@H]2CCCC[C@@H]21 | . | . | . | . | 0% | .
O=C(Nc1ccc(F)cc1)c1cccc(C(=O)Nc2ccc(F)cc2)c1 | 10% | . | -2% | 7% | -1% | 4%
O=C(COc1ccccc1Br)Nc1ccc2c(c1)OCCCO2 | ? | . | ? | 1.4µM* | 2.1µM* | 1.3µM*
O=C(COc1ccccc1Cl)Nc1nc(-c2ccc(F)cc2)ns1 | . | 2% | . | . | ? | .
CC(C)[C@H](O)C1=CCCCC1=O | . | 5% | . | . | . | .
CCN(CC)CCN(C(=O)c1ccc(C(=O)c2ccccc2)cc1)c1nc2cc3c(cc2s1)OCO3 | -11% | . | 25% | 5% | -3% | -2%
CCOC(=O)Cc1csc(NC(=O)COc2ccc(C)cc2)n1 | 0% | . | 2% | -1% | 13µM* | -1%
Cc1ccc(-c2cc(C(=O)Nc3cc(C(=O)O)ccc3C)c3ccccc3n2)cc1 | 3% | . | 6% | -1% | 11µM* | -1%
O=C(Nc1cccc(-c2nc3ncccc3o2)c1)c1sc2ccccc2c1Cl | -1% | -5% | 2% | ? | 1.3µM* | ?
COC(=O)c1ccc(C(/C=C/[C@@H](C)C(=O)NCc2cc(C)n(C)n2)NC(=O)OCc2ccccc2)cc1 (some centres undefined) | . | 11% | . | . | . | .
O=S(=O)(/N=C(/Nc1nc2ccccc2s1)c1ccccc1)c1ccccc1 | 20% | . | ? | ? | . | 9%
CCOC(=O)c1ccccc1Nc1cc(C)nc2nc(-c3ccco3)nn12 | . | . | . | . | 3% | .
Nc1nc(Cl)nc2c1ncn2[C@@H]1O[C@H](COP(=O)(O)OP(=O)(O)OP(=O)(O)O)[C@@H](O)[C@H]1O | . | . | . | -4%[46.1 µM] | . | 1%[46.1 µM]
O=C1S/C(=C\c2ccc(N3CCOCC3)o2)C(=O)N1c1ccccc1 | ? | 18% | 2% | ? | ? | ?
Cc1ccc(/C(O)=C/c2nc3cc(C)ccc3oc2=O)cc1 | 1% | . | 12% | -4% | 12µM* | -2%
Cc1ccc(F)cc1NC(=O)COC(=O)COc1ccc(C#N)cc1 | 1% | . | -3% | -2% | 0% | -1%
COc1ccc(-c2nc(C)c(CCNC(=O)c3ccc(F)c(F)c3)s2)cc1 | . | . | . | . | 21µM* | .
O=C(Oc1ccccc1)N1CCC2(CCCN(c3ncccn3)C2)CC1 | . | -38% | . | . | . | .
O=C(OCc1ccc(Cl)c(Cl)c1)c1ccc[nH]1 | ? | . | ? | ? | 24µM* | ?
C=CCN=c1scc(C)n1/N=C/c1ccc(O)c(O)c1 | ? | 16µM* | 3% | 1% | 27µM* | -3%
SMILES | ELG1 genotox | SMN2 splice enh | p53 reactivator | Rab9 prom act | FLuc modulator | NPC1 promoter act
Cc1ccc(C)c(CSc2cn(CCNC(=O)c3cccs3)c3ccccc23)c1 | . | -55% | . | . | 3% | .
CC(=O)c1cccc(NC(=O)c2ccc3ccccc3c2)c1 | ? | . | . | 2.8µM* | 1.9µM* | 3.2µM*
COc1ccc(/C=N/NC(=O)c2ccc3nc[nH]c3c2)c(OC)c1OC | -4% | . | -2% | -1% | -20% | -5%
c1ccc(CSc2nnc(-c3ccco3)o2)cc1 | ? | . | ? | ? | 17µM* | ?
O=C(NNC(=O)c1ccccc1O)c1cc2ccccc2o1 | ? | . | 17% | ? | 27µM* | 4.5µM*
CCOC(=O)c1cnc2c(ccc3ccccc32)c1N | 8.2µM* | . | ? | 1.1µM* | ? | 1.6µM*
COc1ccc(CCNC(=O)c2ccc3c(c2)nc2n3CCCCC2)cc1OC | . | . | . | . | -20% | .
COc1ccc(-c2cc(C(=O)Nc3cc(C)on3)no2)cc1 | 17% | 23% | 7% | ? | 0% | 19%
O=C(NCc1ccccc1F)C(=O)NCC(c1ccco1)S(=O)(=O)c1ccccc1 (centres undefined) | . | . | . | . | 5% | .
Cc1ccc(NC(=O)c2ccc3c(c2)OCCO3)cc1C | ? | . | 29% | 0.32µM* | 0.27µM* | 0.63µM*
Cn1c(-c2cc3ccccc3oc2=O)nc2ccccc21 | ? | . | 11% | 3.5µM* | 21µM* | 4.5µM*
CCc1ccc(C(=O)Nc2nc3ccccc3[nH]2)cc1 | ? | . | -5% | ? | 0.11µM* | 0.1µM*
O=C1CC(N2CCN(S(=O)(=O)c3ccc([N+](=O)[O-])cc3)CC2)C(=O)N1c1ccccc1F (centres undefined) | -2% | . | -6% | 0% | 2% | 0%
O=C(Cn1cnc2c(oc3ccccc32)c1=O)c1ccccc1 | ? | ? | ? | ? | 15µM* | 2.5µM*
O=C(OCC(=O)c1ccc[nH]1)c1ccc(Cl)c(Cl)c1 | -2% | . | 0% | . | . | .
CCN1CCN(c2cc(C)c3cc(NC(=O)c4ccc(C)c(C)c4)ccc3n2)CC1 | 10% | . | 0% | 7%[1.84 µM] | 21µM* | 21%
CS(=O)(=O)c1ccc2nc(NC(=O)c3cccs3)sc2c1 | 0.92µM* | 2.2µM* | -9% | 0.4µM* | 0.67µM* | 0.4µM*
Cc1ccccc1NC(=O)CN1C(=O)S/C(=C\c2ccc(-c3cccc(C(=O)O)c3C)o2)C1=O | 9% | 11µM* | -3% | 0%[1.84 µM] | ? | 14%
O=C(Nc1ccccc1C(=O)O)c1cccc(C(=O)Nc2ccccc2C(=O)O)c1 | -16% | . | 20% | 1% | 19µM* | 0%
Cc1ccc(N/C=C/C(=O)c2ccco2)c(O)c1 | 3.7µM* | . | 18% | 1.8µM* | 0.76µM* | 3.2µM*
Cc1ccc(C2Nc3ccccc3-n3c(-c4ccccc4)c4c(=O)n(C)c(=O)n(C)c4c32)o1 (centres undefined) | . | . | . | . | 2% | .
CCOC(=O)CC1=NN(c2ccccc2)C(=O)/C1=C\c1ccc(N(C)C)cc1 | 3% | 16%[1.84 µM] | 5% | -3% | 11µM* | -11%
Cc1ccc(NC(=O)CSCc2ccco2)cc1 | ? | 13µM* | 8% | 4µM* | 15µM* | ?
O=C(Nc1cccc(-c2nc3ncccc3o2)c1)c1cc2ccccc2o1 | -2% | 1% | -4% | ? | 8.5µM* | ?
Cc1cc(C)cc(NC(=O)c2ccc(S(=O)(=O)C(F)F)cc2)c1 | 2% | 19% | 18% | 2% | 13µM* | 2%

Source: PubChem
